Compound activity from PubChem BioAssay.
KCNQ2 pot: potentiators of rat KCNQ2 potassium channel; B-score at 10 µM; O88943; AID 2239; hit rate 0.54% among 310,000; CHO-K1 KCNQ2, FluxOR thallium flux fluorescence; stronger effect = higher value;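 active = fluorescence ratio B-score at least 3 SD of library B-scores, with initial fluorescence B-score within 3 of them, cut at about 5.3 in these data; same plate scores as AID 2156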;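 also: B-score of peak minus minimum over baseline fluorescence ratio after K+ and Tl+ stimulus; positive B-score means potentiation of KCNQ2 with more thallium influx and brighter signal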
KCNQ2 inh: blocks the rat KCNQ2 potassium channel. O88943. CHO-K1 KCNQ2, FluxOR thallium flux, 20 min; stronger effect = lower value. B-score at 10 µM. hit rate 1.1% among 310,000. AID 2156;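 active = fluorescence ratio B-score at most minus 3 library SDs, with starting brightness B-score within 2 library SDs, cut at about -5.5 in these data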
Kir21 conf inh: confirmation of mouse Kir2.1 potassium channel inhibitors. shares compounds with KCNQ2 pot. Kir2.1-expressing cells, FluxOR thallium flux fluorescence; stronger effect = lower value. Tl flux remaining, % of negative control (stronger effect = lower value), % at 10 µM. hit rate 41% among 2,300;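 active = Primary-screen hit whose thallium flux fell at least 3 control SD below untreated wells in both duplicates, with normal baseline fluorescence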;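 also: 0% = blank wells without stimulus and 100% = stimulated no-compound controls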
HEK293 Tl flux: alters thallium flux in parental HEK293 cells, Kir2.1 counter-screen; shares compounds with KCNQ2 pot; FluxOR thallium flux fluorescence; 0% = unstimulated blank wells; FluxOR signal as % of negative control (100 = no effect), % at 10 µM; hit rate 19% among 2,300; AID 2105;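 active = dye signal at least 3 control SD above or below untreated wells in both duplicates, raw fluorescence within 3, either direction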;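 also: percent is based on the flux ratio of peak minus minimum fluorescence over baseline F0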
CHO-K1 Tl ctr: parental CHO-K1 activity in KCNQ2 potentiator counter-screen | shares compounds with KCNQ2 pot | activity increase over 3SD of controls, % at 10 µM | hit rate 43% among 1,200 | parental CHO-K1 cells, FluxOR thallium flux fluorescence; zero = vehicle mean+3SD, 100% = vehicle-minus-blank window;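 active = signal rise of at least 3 SD above the untreated control mean, in both duplicate wells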;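 also: counter screen of KCNQ2 potentiator hits so any rise reflects channel-independent effects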
KCNQ1 sel pot: human KCNQ1 counter-target activity of KCNQ2 potentiators. CHO KCNQ1 stable, FluxOR thallium flux fluorescence; beyond 3SD, as % of vehicle-control signal. shares compounds with KCNQ2 pot. hit rate 28% among 1,200. activation over 3SD threshold, % at 10 µM;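 active = fluorescence ratio rise of at least 3 SD of vehicle wells above their mean, in both replicate wells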;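 also: 0% = vehicle mean plus 3 SD and 100% = vehicle minus unstimulated blank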
Target sequence (P51787 whole entry, looked up): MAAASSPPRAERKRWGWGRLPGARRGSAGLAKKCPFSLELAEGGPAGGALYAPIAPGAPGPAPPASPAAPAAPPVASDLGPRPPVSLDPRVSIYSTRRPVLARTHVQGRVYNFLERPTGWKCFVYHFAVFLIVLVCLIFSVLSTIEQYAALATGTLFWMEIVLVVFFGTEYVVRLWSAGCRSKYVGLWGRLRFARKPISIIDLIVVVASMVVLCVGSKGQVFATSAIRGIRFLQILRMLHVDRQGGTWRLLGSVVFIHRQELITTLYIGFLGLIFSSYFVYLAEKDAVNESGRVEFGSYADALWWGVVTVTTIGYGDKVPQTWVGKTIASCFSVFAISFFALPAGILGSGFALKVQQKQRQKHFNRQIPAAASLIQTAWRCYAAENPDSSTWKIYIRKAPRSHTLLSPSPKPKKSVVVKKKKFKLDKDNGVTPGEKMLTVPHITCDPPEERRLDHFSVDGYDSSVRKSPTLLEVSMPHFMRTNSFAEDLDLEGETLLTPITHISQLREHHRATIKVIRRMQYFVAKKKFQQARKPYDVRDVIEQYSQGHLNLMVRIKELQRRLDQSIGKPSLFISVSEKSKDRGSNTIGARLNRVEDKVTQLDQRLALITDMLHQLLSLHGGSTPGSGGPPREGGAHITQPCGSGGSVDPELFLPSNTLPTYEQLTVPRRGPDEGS
KCNQ2 pot confirm: confirmation of rat KCNQ2 potassium channel potentiators; shares compounds with KCNQ2 pot; CHO-KCNQ2 cells, FluxOR thallium flux fluorescence; potentiation, less the hit threshold, % at 10 µM; hit rate 68% among 1,200;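 active = fluorescence ratio rising 3 SD or more over the vehicle control mean in both replicates, plus primary screen hit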;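 also: peak minus minimum thallium fluorescence divided by baseline after K/Tl stimulus; 0% = vehicle mean plus 3 SD and 100% = vehicle minus unstimulated blank difference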
Kir2-1 sel: tests whether KCNQ2 potentiators also affect mouse Kir2.1; activity over 3SD threshold, % at 10 µM; shares compounds with KCNQ2 pot; AID 2345; HEK293 Kir2.1, FluxOR thallium flux fluorescence; hit rate 2% among 1,200;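 active = fluorescence ratio rise of at least 3 SD above the vehicle-control mean, seen in both replicates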;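 also: 0% = vehicle mean plus 3 SD and 100% = vehicle minus no-stimulus blank window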
KCNQ2 W236L pot: rat KCNQ2 W236L mutant potentiation by KCNQ2 potentiators. current increase over 3SD of negative controls (%), stronger effect = higher value, % at 25 µM. shares compounds with KCNQ2 pot. hit rate 10% among 940. CHO KCNQ2-W236L, automated patch clamp current. AID 2558;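 active = current increase at least 3 SD of the untreated controls above them in both duplicate recordings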
Active calls of the source: *; i = inactive; nt = not tested or not shown; + = active, no number. Shown are actives, neighbours in structure and some others; about 1.6% of the full set was active somewhere.

SMILES | KCNQ2 pot | KCNQ2 inh | Kir21 conf inh | HEK293 Tl flux | others
CN(C)CCCNC(=O)/C(=C\c1ccc(-c2ccc(Br)cc2)o1)NC(=O)c1ccccc1 | nt | i | nt | nt
O=C(NC(NCc1ccccc1)C(Cl)(Cl)Cl)c1cccnc1 (configuration not stated) | nt | i | nt | nt
Cc1cc(C)n(-c2ccc(Cl)c(C(=O)Nc3cc(C(F)(F)F)ccc3Cl)n2)n1 | nt | i | nt | nt
CCCNc1c(NS(=O)(=O)c2c(F)c(F)c(F)c(F)c2F)c(=O)oc2ccccc12 | 0.02 | i | nt | nt
Cc1ccccc1NC(=O)C(C)c1cccc(C(=O)c2ccccc2)c1 (configuration not stated) | 5.3 | i | i | i | CHO-K1 Tl ctr=117*;KCNQ1 sel pot=13*;KCNQ2 pot confirm=16*;Kir2-1 sel=-29;KCNQ2 W236L pot=i
Cc1cccc(Nc2nc(NCc3ccco3)c3ccccc3n2)c1 | nt | i | 62%* | i
O=C(Cc1ccc(-n2cnnn2)cc1)NC12CC3CC(CC(C3)C1)C2 | 6.2* | i | i | i | CHO-K1 Tl ctr=83*;KCNQ1 sel pot=-17;KCNQ2 pot confirm=3.4*;Kir2-1 sel=-41;KCNQ2 W236L pot=i
COCC(=O)O[C@]1(CCN(C)CCCc2nc3ccccc3[nH]2)CCc2cc(F)ccc2[C@@H]1C(C)C | nt | i | 31%* | i
O=C(CNCC1CCCCC1)Nc1ccc(OC(F)(F)F)cc1 | 15* | i | i | i | CHO-K1 Tl ctr=0.6*;KCNQ1 sel pot=-17;KCNQ2 pot confirm=35*;Kir2-1 sel=-34;KCNQ2 W236L pot=i
Cn1c(CC(=O)Nc2ccc(F)cc2)c(Sc2ccccc2)c2ccccc21 | nt | i | nt | nt
CCOC(=O)c1c(C)n(CCNC(C)=O)c2ccc(OC)cc12 | nt | i | nt | nt
CN(c1ccc(F)cc1)S(=O)(=O)c1ccc(Cl)c(C(=O)OCC(=O)NCc2ccco2)c1 | 8.8* | i | i | i | CHO-K1 Tl ctr=15*;KCNQ1 sel pot=-14;KCNQ2 pot confirm=24*;Kir2-1 sel=-40;KCNQ2 W236L pot=i
Oc1c(Cl)cc(Cl)cc1/C=N/Nc1ncc(Br)cn1 | nt | i | nt | nt
c1cc(CN2CCCCC2)cc(OCCCNc2nc3ccccc3s2)c1 | nt | i | 26%* | i
CC(C)(C)NC(=O)CN(Cc1ccco1)C(=O)CCC(=O)Nc1nccs1 | nt | i | nt | nt
Cc1ccc(N=C(N)N=C(N)N)c(C)c1 | nt | i | nt | nt
CC(Sc1ccsc1[N+](=O)[O-])C(=O)N1CCN(c2ccccn2)CC1 (configuration not stated) | 0.29 | i | nt | nt
CC(C)CC(=O)/C=C/n1c(=S)oc2ccccc21 | 0.78 | i | nt | nt
O=C(CNC(=O)c1ccccc1)OCC(=O)N1N=C(c2ccc(Cl)cc2)CC1c1ccco1 (configuration not stated) | nt | i | nt | nt
CCC(C)C(=O)Nc1cccc(SC)c1 (configuration not stated) | 2.1 | i | nt | nt
COc1cccc(-c2nc(-c3ccccc3)c(-c3ccccc3)[nH]2)c1OCC(=O)O | nt | i | nt | nt
CC(C)CC(C(=O)NC1CCCCC1)N(Cc1cccs1)C(=O)c1snc(C(N)=O)c1N (configuration not stated) | nt | i | nt | nt
O=C(Nc1nnc(-c2ccc(Br)cc2)o1)c1ccco1 | 17* | i | i | i | CHO-K1 Tl ctr=-6;KCNQ1 sel pot=-17;KCNQ2 pot confirm=19*;Kir2-1 sel=-32;KCNQ2 W236L pot=i
CCc1ccc(S(=O)(=O)NCc2csc(-c3ccccc3)n2)s1 | nt | i | 49%* | i
Cc1ccc(Cl)cc1NC(=O)C1CC1c1ccccc1 (configuration not stated) | 6.2* | i | i | i | CHO-K1 Tl ctr=-14;KCNQ1 sel pot=-13;KCNQ2 pot confirm=-1;Kir2-1 sel=-39;KCNQ2 W236L pot=i
SMILES | KCNQ2 pot | KCNQ2 inh | Kir21 conf inh | HEK293 Tl flux | others
CCOC(=O)N1CCN(c2nc(-c3ccccc3)c3cc(C)ccc3n2)CC1 | nt | i | nt | nt
CC1(C)CC(=O)c2c(O)cc(OCC(=O)N3CCN(c4ccc(F)cc4)CC3)cc2O1 | nt | i | nt | nt
COC(=O)c1c(NC(=O)CCNCc2ccco2)sc2c1CCC2 | 0.39 | i | 18%* | i
CCn1cc(/C=N/NC(=O)c2ccc3c(c2)OCO3)c(C)n1 | 6.3* | i | i | i | CHO-K1 Tl ctr=-12;KCNQ1 sel pot=-25;KCNQ2 pot confirm=-20;Kir2-1 sel=-39
CC(C)(C)c1ccc(S(=O)(=O)NCCc2ccncc2)cc1 | nt | i | nt | nt
COc1ccc(CNCCC(c2ccc(OC(C)C)cc2)c2ccccc2OC)cc1 (configuration not stated) | nt | i | 29%* | i
O=C(O)c1cnn(-c2nc(-c3cccc(F)c3)cs2)c1C(F)(F)F | 0.46 | i | nt | nt
CC(C)(C)OC(=O)N[C@@H](Cc1ccccc1)c1nnc(S(=O)(=O)Cc2cccc(F)c2)o1 | nt | i | nt | nt
Cc1ccc(C)c(OCc2nc3ccccc3[nH]2)c1 | nt | i | nt | nt
Fc1ccc(Br)cc1C1C=C(c2ccc(Br)s2)Nc2ncnn21 (configuration not stated) | nt | i | nt | nt
CCc1nnc2n1N=C(c1ccc(-c3cc(Cl)ccc3Cl)o1)CS2 | 0.52 | i | nt | nt
Cc1ccc(C)c(OCC(=O)N2CCc3ccccc3C2)c1 | nt | i | nt | nt
COc1ccccc1NC(=O)Cc1ccc(-c2ccccc2)cc1 | nt | i | nt | nt
Cc1cccc(N2CCN(C(=O)N3CCCCC3)CC2)c1C | nt | i | nt | nt
O=C(CNCc1ccc(F)cc1)Nc1ccc(C(=O)N2CCCCC2)cc1 | 1 | i | nt | nt
NC(N)=NN=C1CCCCCCCCCCC1 | nt | i | i | i
CN1CCC(OC(=O)c2ccccc2)CC1 | 0.61 | i | nt | nt
COc1ccc(F)c(CN(C)CC2CCCN(CCc3ccc(F)cc3)C2)c1 (configuration not stated) | nt | i | 31%* | i
O=C(Cc1ccc(F)cc1)Nc1cccc(-c2cn3c(n2)SCC3)c1 | 10* | i | i | i | CHO-K1 Tl ctr=-13;KCNQ1 sel pot=-19;KCNQ2 pot confirm=-29;Kir2-1 sel=-43
S=c1[nH]nc(-c2cccs2)n1/N=C/c1cn(-c2ccccc2)nc1-c1cccs1 | 6.9* | i | i | i | CHO-K1 Tl ctr=-1;KCNQ1 sel pot=80*;KCNQ2 pot confirm=-3;Kir2-1 sel=-34;KCNQ2 W236L pot=i
Cc1ccccc1NC(=S)NC(NC(=O)COc1ccccc1)C(Cl)(Cl)Cl (configuration not stated) | nt | i | nt | nt
